Read-out in assay [1]: Monokine induced gamma interferon (MIG), CXCL9 (gene 4283)
The experiment in a line: BSK_3C_MIG: BioMAP Diversity Plus: 3C Assay for Monokine induced gamma interferon (MIG) Biomarker Activity (AID 2283021). The settings on record: primary human endothelial cells (HUVEC); actives raise or lower the signal. An outline of the steps:
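Endothelial primary cells (human umbilical vein) are dosed with test chemical in the 3C system. MIG levels are measured by ELISA at 24 h and fitted in both directions relative to DMSO.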

Assay [2] is described as follows: BSK_3C_SRB: Viability Assessment in the BioMAP Diversity Plus: 3C Assay (AID 2283023).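 Also: fitted both ways against DMSO so a hit may be signal rise or drop.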 To be noted: primary human endothelial cells (HUVEC). An outline of the steps: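 Overt cytotoxicity is gauged in parallel confluent HUVEC cultures by SRB total-protein staining at the time of biomarker measurement, 24 h after dosing. Gain or loss of signal is fitted versus DMSO.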

Read-out in assay [3]: Matrix Metallopeptidase 1 (MMP1), MMP1 (gene 4312)
The experiment in a line: BSK_BE3C_MMP1: BioMAP Diversity Plus: BE3C Assay for Matrix Metallopeptidase 1 (MMP1) Biomarker Activity (AID 2283024). The settings on record: primary human bronchial epithelial cells; actives raise or lower the signal. An outline of the steps:
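MMP1 signal, measured by ELISA after a 24 h chemical exposure of human primary bronchial epithelial cells, is analysed with bidirectional fitting using DMSO as negative control.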

The nature of assay [4]: BSK_3C_Vis: BioMAP Diversity Plus: 3C Assay for Morphology Visualization (AID 2283025).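 Also: fitted both ways so gain or loss versus DMSO counts.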 To be noted: primary human endothelial cells (HUVEC). An outline of the steps: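 Morphology read by light microscopy serves as a background control for the multiplexed 3C assay in human umbilical vein endothelial cells, taken 24 h after dosing, with DMSO as the negative control and bidirectional curve fitting.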

Read-out in assay [5]: Pselectin, SELP (gene 6403)
The experiment in a line: BSK_4H_Pselectin: BioMAP Diversity Plus: 4H Assay for Pselectin Biomarker Activity (AID 2283026). The settings on record: primary human endothelial cells (HUVEC); actives raise or lower the signal. An outline of the steps:
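Endothelial primary cells (human umbilical vein) are dosed, incubated 24 h, and assayed for surface P-selectin by ELISA; responses in either direction are fitted relative to the DMSO negative control.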

Assay [6] can be described thus: BSK_4H_SRB: Viability Assessment in the BioMAP Diversity Plus: 4H Assay (AID 2283027).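 Also: cells exposed to compound for 24 h before staining.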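 As to AC50: curves fitted both ways versus DMSO so AC50 may be loss or gain.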 The settings on record: primary human endothelial cells (HUVEC). An outline of the steps:
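HUVEC, 24 h post-dose; 10% TCA fix, 0.1% SRB stain, A560 nm. Total protein = overt cytotoxicity, parallel to biomarker read. Bidirectional fit vs DMSO baseline.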

Assay [7] can be described thus: BSK_BE3C_SRB: Viability Assessment in the BioMAP Diversity Plus: BE3C Assay (AID 2283028). To be noted: primary human bronchial epithelial cells. An outline of the steps: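 SRB total-protein staining (0.1%, after TCA fixation) of chemically dosed human bronchial epithelial primary cells at 24 h; DMSO serves as the negative control for bidirectional curve fitting.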

Read-out in assay [8]: Thrombomodulin, THBD (gene 7056)
The experiment in a line: BSK_3C_Thrombomodulin: BioMAP Diversity Plus: 3C Assay for Thrombomodulin Biomarker Activity (AID 2283029). To be noted: primary human endothelial cells (HUVEC); actives raise or lower the signal. An outline of the steps: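 Endothelial cells from umbilical vein are dosed with test chemical and incubated 24 h. Thrombomodulin is then quantified by ELISA, with DMSO serving as negative control and activity baseline.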

Read-out in assay [9]: Urokinase-type plasminogen activator receptor (uPAR), PLAUR (gene 5329)
The experiment in a line: BSK_4H_uPAR: BioMAP Diversity Plus: 4H Assay for Urokinase-type plasminogen activator receptor (uPAR) Biomarker Activity (AID 2283030). To be noted: primary human endothelial cells (HUVEC); actives raise or lower the signal. An outline of the steps:
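Endpoint derived via bidirectional curve fitting against DMSO baseline; readout was ELISA detection of uPAR on umbilical vein endothelial cells at 24 h post-treatment, with SRB-stained parallel cultures assessing cytotoxicity.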

Read-out in assay [10]: Vascular endothelial growth factor receptor 2 (Homo sapiens) (UniProt P35968)
The experiment in a line: BSK_4H_VEGFRII: BioMAP Diversity Plus: 4H Assay for Vascular endothelial growth factor receptor 2 (VEGFR2) Biomarker Activity (AID 2283031). The settings on record: primary human endothelial cells (HUVEC); actives raise or lower the signal. An outline of the steps:
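In this multiplexed HUVEC system, biomarker ELISA was performed after 24 h chemical exposure. Parallel SRB staining (TCA fixation, 560 nm) tracked cytotoxicity; DMSO served as baseline.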

Read-out in assay [11]: Human Leukocyte Antigen - DR isotype (HLADR), HLA-DRA (gene 3122)
The experiment in a line: BSK_BE3C_HLADR: BioMAP Diversity Plus: BE3C Assay for Human Leukocyte Antigen - DR isotype (HLADR) Biomarker Activity (AID 2283032). To be noted: primary human bronchial epithelial cells; actives raise or lower the signal. An outline of the steps:
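Chemicals are dosed onto BE3C bronchial epithelial cultures of human origin and left 24 h. HLA-DR is then measured by ELISA, and the endpoint is fitted in both directions using DMSO as the activity baseline.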

Read-out in assay [12]: Vascular cell adhesion molecule 1 (VCAM1), VCAM1 (gene 7412)
The experiment in a line: BSK_4H_VCAM1: BioMAP Diversity Plus: 4H Assay for Vascular cell adhesion molecule 1 (VCAM1) Biomarker Activity (AID 2283033).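 As to outcome: cell-surface VCAM-1 protein measured by ELISA.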 The settings on record: primary human endothelial cells (HUVEC); actives raise or lower the signal. An outline of the steps:
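Chemicals are added to primary human umbilical vein endothelial cells. After 24 h, VCAM-1 levels are measured by ELISA. Values come from bidirectional fitting referenced to DMSO.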

Read-out in assay [13]: Interferon-gamma inducible Protein 10 (IP10), CXCL10 (gene 3627)
The experiment in a line: BSK_BE3C_IP10: BioMAP Diversity Plus: BE3C Assay for Interferon-gamma inducible Protein 10 (IP10) Biomarker Activity (AID 2283034). To be noted: primary human bronchial epithelial cells; actives raise or lower the signal. An outline of the steps:
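IP-10 quantified by ELISA serves as the endpoint. Cells: primary human bronchial epithelium, read 24 h after compound addition. Activity is derived by bidirectional fitting with DMSO as negative control.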

Read-out in assay [14]: Monokine induced gamma interferon (MIG), CXCL9 (gene 4283)
The experiment in a line: BSK_BE3C_MIG: BioMAP Diversity Plus: BE3C Assay for Monokine induced gamma interferon (MIG) Biomarker Activity (AID 2283035).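 Also: MIG protein measured by ELISA in BE3C cultures after 24 h of dosing.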 To be noted: primary human bronchial epithelial cells; actives raise or lower the signal. An outline of the steps:
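Dose cells (human primary bronchial epithelial), incubate 24 h, quantify MIG by ELISA, then fit concentration–response in both directions relative to DMSO control.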

Read-out in assay [15]: Transforming growth factor beta 1 (TGFb1), TGFB1 (gene 7040)
The experiment in a line: BSK_BE3C_TGFb1: BioMAP Diversity Plus: BE3C Assay for Transforming growth factor beta 1 (TGFb1) Biomarker Activity (AID 2283036;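 also: TGF-b1 protein level measured by ELISA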). To be noted: primary human bronchial epithelial cells; actives raise or lower the signal. An outline of the steps:
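Bronchial epithelial primary cells are treated with test chemical, then TGF-b1 is quantified by ELISA after 24 hours. Values derive from bidirectional fitting against DMSO, with cytotoxicity checked by SRB staining in parallel cultures.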

Read-out in assay [16]: Plasminogen activator inhibitor-1 (PAI1), SERPINE1 (gene 5054)
The experiment in a line: BSK_BE3C_PAI1: BioMAP Diversity Plus: BE3C Assay for Plasminogen activator inhibitor-1 (PAI1) Biomarker Activity (AID 2283037). To be noted: primary human bronchial epithelial cells; actives raise or lower the signal. An outline of the steps:
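Values derive from bidirectional fitting against DMSO baseline of PAI-1 levels, measured by ELISA in human bronchial epithelial cells 24 h after compound addition.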

Read-out in assay [17]: urokinase plasminogen activator (uPA), PLAU (gene 5328)
The experiment in a line: BSK_BE3C_uPA: BioMAP Diversity Plus: BE3C Assay for urokinase plasminogen activator (uPA) Biomarker Activity (AID 2283038).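 Also: uPA protein level quantified by ELISA in cell cultures; uPA read one day after compound addition.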 To be noted: primary human bronchial epithelial cells; actives raise or lower the signal. An outline of the steps: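 Using confluent primary human lung bronchial epithelial cultures, we dosed chemicals, waited 24 h, then ran a uPA ELISA, fitting bidirectionally against DMSO.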

Read-out in assay [18]: Urokinase-type plasminogen activator receptor (uPAR), PLAUR (gene 5329)
The experiment in a line: BSK_BE3C_uPAR: BioMAP Diversity Plus: BE3C Assay for Urokinase-type plasminogen activator receptor (uPAR) Biomarker Activity (AID 2283039).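 As to outcome: uPAR protein level measured by ELISA on the cells; cells exposed to compound for one day before measurement.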 The settings on record: primary human bronchial epithelial cells; actives raise or lower the signal. An outline of the steps:
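Steps: dose human primary bronchial epithelial cells, incubate 24 h, measure uPAR by ELISA, then fit gain- or loss-of-signal response bidirectionally relative to DMSO.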

Read-out in assay [19]: Interleukin-6 (IL6), IL6 (gene 3569)
The experiment in a line: BSK_CASM3C_IL6: BioMAP Diversity Plus: CASM3C Assay for Interleukin-6 (IL6) Biomarker Activity for (AID 2283040). The settings on record: primary human coronary artery smooth muscle cells; actives raise or lower the signal.

Read-out in assay [20]: Tissue plasminogen activator (tPA), PLAT (gene 5327)
The experiment in a line: BSK_BE3C_tPA: BioMAP Diversity Plus: BE3C Assay for Tissue plasminogen activator (tPA) Biomarker Activity (AID 2283041).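 Also: tPA level quantified by ELISA one day after compound addition.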 To be noted: primary human bronchial epithelial cells; actives raise or lower the signal. An outline of the steps: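 Gain- or loss-of-signal in tPA, measured by ELISA, derived by bidirectional fitting against DMSO. Cells: human primary bronchial epithelial; read at 24 h after chemical dosing.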

Molecules are shown by their SMILES. Active and inactive are the calls of the source. The calls were made as follows: active = hit-call score of the fitted dose curve at least 0.9, where 1 is the maximum; inactive = score below 0.9.

As usually defined, the AC50 is the concentration giving half of the maximal activity seen.

For `Nc1c(Cl)c(F)nc(OCC(=O)O)c1Cl`, the result in assay [1], in [2], in [3], in assay [4], in [5] and in assay [6] was inactive. Also, the outcome in [7], in assay [8], in assay [9], in [10], in assay [11] and in assay [12] was inactive. Besides, the outcome in assay [13], in [14], in assay [15], in assay [16], in assay [17] and in assay [18] was inactive. Moreover, the outcome in [19] and in assay [20] was inactive.
Take `N#Cc1c[nH]cc1-c1cccc2c1OC(F)(F)O2`: the outcome in assay [1], in assay [3], in assay [7], in [8], in [10] and in assay [11] was inactive. The result in assay [13], in assay [14], in assay [15], in assay [16], in assay [17] and in assay [18] was inactive. Besides, the outcome in assay [19] and in [20] was inactive. Besides, the half-maximal activity concentration (AC50) in [2] was 11.6 µM (active); in assay [4], 11.2 µM (active); in assay [5] it was 11.7 µM (active); in assay [6], 6.27 µM (active); in assay [9] it was 14.7 µM (active); in assay [12], 20 µM (active).
In the case of `CCSC(=O)N1CCCCCC1`, the result in assay [1], in assay [2], in assay [3], in [4], in assay [5] and in [6] was inactive. Moreover, the outcome in [7], in assay [8], in assay [9], in [10], in assay [11] and in assay [12] was inactive. For the same compound, the outcome in assay [13], in assay [14], in assay [15], in assay [16], in [17] and in assay [18] was inactive. Moreover, the outcome in assay [19] and in assay [20] was inactive.
As to `CC(C)Nc1nc(Cl)nc(NC(C)C)n1`, the result in assay [1], in [2], in [3], in [4], in assay [5] and in [6] was inactive. The outcome in assay [7], in assay [8], in [9], in [10], in [11] and in assay [12] was inactive. Besides, the outcome in [13], in assay [14], in [15], in [16], in assay [17] and in [18] was inactive. For the same compound, the result in assay [19] and in [20] was inactive.
For `COC(=O)NC(=S)Nc1ccccc1NC(=S)NC(=O)OC`, the result in assay [1], in [2], in assay [3], in assay [4], in assay [5] and in [6] was inactive. Moreover, the outcome in [7], in assay [9], in assay [10], in [11], in [13] and in assay [14] was inactive. In addition, the result in [15], in assay [16], in assay [17], in [19] and in assay [20] was inactive. The AC50 in [8] was 10.8 µM (active); in assay [12] it was 0.312 µM (active); in [18] it was 1.46 µM (active).
For the compound `CCNC(=O)NC(=O)C(C#N)=NOC`, the result in assay [1], in assay [2], in [3], in [4], in assay [5] and in assay [6] was inactive. Further, the outcome in assay [7], in assay [8], in [9], in assay [11], in assay [12] and in assay [13] was inactive. Moreover, the result in assay [14], in assay [15], in [16], in assay [17] and in [18] was inactive. In [19], the AC50 is 6.13 µM (active).
`CC1(C)C(C=C(Cl)Cl)C1C(=O)OC(C#N)c1cccc(Oc2ccccc2)c1` (stereo not drawn): the outcome in assay [1], in assay [3], in assay [4], in [5], in assay [7] and in [8] was inactive. The result in [9], in assay [10], in [11], in assay [12], in assay [13] and in assay [14] was inactive. The result in [15], in assay [16], in assay [17], in assay [18], in assay [19] and in assay [20] was inactive. The AC50 in assay [2] is 8.06 µM (active); in assay [6] it was 14 µM (active).

The values are drawn from PubChem BioAssay (EPA / NIEHS).
